Source: PubChem BioAssay AID1530 (NMMLSC, 2009)
Screen size: about 290,000 compounds; about 1,000 (0.34%) were called active. This is one part of a sample in which actives are shown more often than they occur. No stated cut-off is given here; in the data, active means percent response above about 24% (passing the limit was not always enough); inactive means the rest.

Each compound was assayed on MEKK2 (MAP3K2) mutant PB1 domain binding to MEK5, human (assay: MEK5 binding signal on mutant MEKK2 PB1, primary screen, biochemical, multiplex bead flow cytometry, Alexa488-MEK5 (AID 1530)). Conditions: at 10 µM, hits give high values.

Row | SMILES | percent response
1 | CC(=O)c1cccc(OCc2cc(C(=O)NC(C)Cc3cccnc3)no2)c1 (stereo unspecified) | 10% (inactive)
2 | CCCC(=O)N1CCN(c2nnc(-c3ccc(C)cc3)c3ccccc23)CC1 | 0% (inactive)
3 | CC1Sc2ccc(S(=O)(=O)CCC(=O)NCc3ccccc3Cl)cc2NC1=O (stereo unspecified) | 11% (inactive)
4 | Cc1ccc(NC(=O)CSCC(=O)N2CCOCC2)cc1 | 3% (inactive)
5 | CCC(C)[C@H]1COCCS(=O)(=O)N1Cc1ccc(C)cc1 (stereo partly specified) | -5% (inactive)
6 | Fc1ccc(-c2ccc(CNCc3ccccn3)o2)cc1Cl | 25% (active)
7 | C#CCOCCOCCOCCNc1nc(N2CCN(C(=O)[C@H](Cc3ccc(O)cc3)n3cc(C(N)CC(C)C)nn3)CC2)nc(N2CCN(C(=O)[C@H](CCC(=O)O)n3cc(C(N)[C@H](C)CC)nn3)CC2)n1 (stereo partly specified) | 5% (inactive)
8 | CCOc1ccccc1OCCCNCc1ccccc1 | 1% (inactive)
9 | CN(C)S(=O)(=O)c1ccc(N/C=C(\[N+](=O)[O-])S(=O)(=O)c2ccccc2)cc1 | -3% (inactive)
10 | CC(=O)Nc1cccc(NC(=O)CSc2nccn2Cc2ccc(F)cc2)c1 | -1% (inactive)
11 | COC(=O)Nc1ccc(S(=O)(=O)Nc2cc(OC)nc(OC)n2)cc1 | 7% (inactive)
12 | Nc1ccc2nn(-c3ccc(Cl)cc3)nc2c1 | -4% (inactive)
13 | O=C(/C=C/Nc1ccccc1)c1cnc(-c2ccccc2)s1 | 26% (active)
14 | O=C(NC1CCN(S(=O)(=O)c2ccc(F)cc2)CC1)c1ccccc1 | 4% (inactive)
15 | Cc1ccc(C(=O)NCCN2CCOCC2)cc1C | -1% (inactive)
16 | C/C(=N\NC(=O)COc1ccc(C)cc1[N+](=O)[O-])c1ccc2c(c1)OCCO2 | 1% (inactive)
17 | O=C(Nc1ccc(Cl)cn1)c1ccc2c(c1)OCCO2 | -5% (inactive)
18 | CC(C)CC(=O)c1c[nH]c(C(=O)NCc2ccccc2)c1 | 10% (inactive)
19 | Cc1c(CN2CCC(CO)(CCOc3ccccc3)CC2)[nH]c2ccc(Cl)cc12 | 69% (active)
20 | COc1ccc(CC(=O)Nc2cc(S(=O)(=O)N3CCCCC3)ccc2N2CCN(C)CC2)cc1 | -1% (inactive)
21 | Cc1cc(=O)[nH]c(SCc2cc(Cl)ccc2OC(F)F)n1 | 1% (inactive)
22 | CC1CCCCN1C(=O)Cn1c(=O)oc2cc(S(=O)(=O)N3CCCCC3)ccc21 (stereo unspecified) | 2% (inactive)
23 | CC(=O)c1ccc(S(=O)(=O)N2CCN(c3nc4c(C)c(C)ccc4cc3C#N)CC2)cc1 | 1% (inactive)
24 | Cc1cccn2c(=O)c(/C=C3\SC(=S)N(CC(C)C)C3=O)c(NCCCOC(C)C)nc12 | 97% (active)
25 | Cc1ccc(S(=O)(=O)NCC(=O)N2CCOCCOCCOCCOCC2)cc1 | -7% (inactive)
26 | Cc1c(NC(=O)c2cc(-c3ccc(Br)cc3)on2)c(=O)n(-c2ccccc2)n1C | 4% (inactive)

Row | SMILES | percent response
27 | COc1ccc(CCN2C(=O)C(C)=C(C)C2=O)cc1OC | 1% (inactive)
28 | O=C(Nc1cccnc1)c1cc([N+](=O)[O-])ccc1Cl | 6% (inactive)
29 | O=C(NCCCN1CCCCCC1)C1CC(=O)N(C2CCCC2)C1 (stereo unspecified) | 31% (active)
30 | CCc1ccc2nc(N(CCCN(C)C)C(=O)c3ccc4c(c3)OCCO4)sc2c1 | 3% (inactive)
31 | COCCNC(=O)/C(C#N)=C/c1cccc(OCc2ccccc2)c1 | 2% (inactive)
32 | CN(C)CCCN(C(=O)c1ccc(S(=O)(=O)N2CCCCCC2)cc1)c1nc2ccc(Br)cc2s1 | 61% (active)
33 | Cc1noc(C)c1C(=O)NCCc1ccc(S(N)(=O)=O)cc1 | 2% (inactive)
34 | CCN(CC(=O)Nc1ccc2c(c1)OCO2)S(=O)(=O)c1ccccc1 | -3% (inactive)
35 | CCCN1CCN(C(=O)CCCNC(=O)c2ccc(Cl)cc2)CC1 | -2% (inactive)
36 | Cc1c(CCO)sc[n+]1CC(=O)OC12CC3CC(CC(C3)C1)C2 | 0% (inactive)
37 | CC1COc2ccccc2N1C(=O)c1ccc(F)cc1 (stereo unspecified) | 1% (inactive)
38 | OCC1(CCOc2ccccc2)CCN(Cc2cn[nH]c2-c2ccccc2)CC1 | -4% (inactive)
39 | CCOc1ccc2nc(N(CCCN(C)C)C(=O)c3ccc(C(=O)c4ccccc4)cc3)sc2c1 | 19% (inactive)
40 | C#CCOCCOCCOCCNc1nc(N2CCN(C(=O)C([C@@H](C)CC)n3cc(C(N)COC(=O)C(F)(F)F)nn3)CC2)nc(N2CCN(C(=O)[C@H](Cc3ccc(O)cc3)n3cc(C(N)[C@H](C)CC)nn3)CC2)n1 (stereo partly specified) | 9% (inactive)
41 | N=C(N)SCc1cccc2ccccc12 | 91% (active)
42 | CCN1CCN(CCNC(=O)c2ccc(/C=C3/Sc4ccccc4N(Cc4cccc(C)c4)C3=O)cc2)CC1 | 59% (active)
43 | O=C(Nc1cccnc1)c1ccc(Cl)cc1[N+](=O)[O-] | 2% (inactive)
44 | CN(C)CCCNC(=S)N1CCC(c2nc3ccccc3[nH]2)CC1 | 4% (inactive)
45 | Cc1ccc2c(C)c(C(=O)N3CCN(c4ccncc4)CC3)oc2c1C | 30% (active)
46 | C#CCOCCOCCOCCNc1nc(N2CCN(C(=O)C([C@@H](C)CC)n3cc(C(N)COC(=O)C(F)(F)F)nn3)CC2)nc(N2CCN(C(=O)[C@H](CCCCN)n3cc(C(N)CC(C)C)nn3)CC2)n1 (stereo partly specified) | 53% (active)
47 | CN(C)CCCNC(=O)c1cc(C(=O)Cc2ccc(Cl)cc2)c[nH]1 | 27% (active)
48 | CCn1cc(CN2CCC(C(=O)Nc3cccc(-c4cccc(Cl)c4)c3)CC2)c(C)n1 | 35% (active)
49 | CCCNC(=O)COc1coc(CN2CCN(Cc3ccccc3)CC2)cc1=O | 10% (inactive)
50 | COc1ccc(Cn2c(=S)[nH]c3cc(C(=O)N4CCCCC4)ccc3c2=O)cc1 | -5% (inactive)
51 | CCOc1ccc(C(=O)Nc2c3c(nn2-c2ccccc2)CS(=O)(=O)C3)cc1 | 6% (inactive)
